SMARCA2 act: SMARCA2 (BRM) function activators, primary screen, cell-based, luminescence, high throughput | MG213 cells, MMTV-luciferase reporter, dexamethasone, overnight | actives 1% (n = 370,000) | activation, % at 9.1 µM; in the data active means activation above about 7.8%;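 further: 0% = vehicle wells and 100% = reference activator wells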
HSF-1 act: HSF-1 activators, primary screen, NIH3T3-HGL cells, MG132 stress, luminescence, single point; NIH3T3-HGL HSF-1 luciferase reporter, 8 h; 100% = twice DMSO control signal; activation, % at 9 µM; actives 1.7% (n = 300,000);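 active means mean replicate activation of at least 50% with a set share of replicates each reaching 50%; inconclusive means only one of those two conditions met; inactive means mean below 50% and too few replicates reaching it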;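 further: 0% = median of the neutral control wells and 100% = twice that signal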
Wnt bcat act: Wnt/beta-catenin pathway activators, primary screen, cell-based, plate reader, single point; activation, % at 9.35 µM; Wnt/beta-catenin reporter cell assay, activator; actives 1.2% (n = 300,000); in the data active means activation above about 30%, passing the limit was not always enough; inconclusive means no clear call, values can overlap the other calls;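 further: 0% = neutral control wells and 100% = positive control wells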
HSF1 inhib: HSF1 inhibitors in luciferase reporter cells, primary screen, cell-based, NIH3T3, luminescence | NIH3T3-HGL HSE-luciferase, MG132-induced, luminescence 8 h; active compounds read low | activity change, negative = inhibition, % at 7.5 µM (by protocol) | actives 0.77% (n = 300,000) | AID 2098, 2009;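 active means more than half of replicate wells show activity change below -50%, luminescence cut by over half; inconclusive means some wells, but at most half, below -50%; inactive means no replicate well below -50%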;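 further: luciferase reports HSF-1 transcriptional activity via heat shock element; 0% = median of DMSO wells and -100% = zero luminescence signal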
MITF TRPM1 HTS: activators of MITF-driven TRPM1 promoter reporter, primary screen, cell-based, SK-MEL-5, luciferase, single point; SK-MEL-5 TRPM1-promoter luciferase, 24 h; % of positive control, neutral wells = 0; activation, % at 12.5 µM; actives 0.75% (n = 300,000);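 active means mean activation of at least 80% with every replicate also reaching 80%; inconclusive means mean reaches 80% but some replicate falls short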;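 further: 0% = neutral control wells and 100% = parthenolide positive control wells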
esBAF inh: Bmi1 luciferase reporter increase in mESCs, primary screen, esBAF inhibitor project, mouse ES cells, Bmi1 luciferase knock-in, single point | 24 h; 100% = twice the neutral-well signal | reporter increase, % at 12.5 µM | actives 2% (n = 350,000) | AID 602393, 2012; in the data active means activation above about 40%; inconclusive means no clear call, values can overlap the other calls;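 further: 0% = median of the plate's neutral control wells and 100% = double that signal; a rise in the Bmi1 reporter signal indicates esBAF inhibition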
The depositor's hits bear a star; ? = inconclusive; / = no result given. In the library only some 4.3% were active in any assay of this set; here they are far more common.

SMILES	SMARCA2 act	HSF-1 act	Wnt bcat act	HSF1 inhib	MITF TRPM1 HTS	esBAF inh
C[C@H]1CCCCO[C@H](CN(C)Cc2ccc3c(c2)OCO3)[C@@H](C)CN([C@@H](C)CO)C(=O)c2cc(NC(=O)C3CCCCC3)ccc2O1	/	/	/	/	/	-1.9
Cc1nc(C2COc3ccccc3O2)sc1C(=O)O (centres undefined)	-2.4	10.1	12.3	6.0	37.4	45.0*
O=C(Nc1ccc(Cl)cc1)c1ccc2nsnc2c1	4.4	41.6	-0.7	19.4	67.1	109.4*
CCCN(C)C[C@@H]1Oc2cc(C#Cc3ccncc3)ccc2S(=O)(=O)N([C@H](C)CO)C[C@@H]1C	/	/	/	/	/	3.1
O=C(CSC1CCc2ccccc21)NNC(=O)Nc1ccc(Cl)cc1 (centres undefined)	-0.3	/	37.6*	/	/	/
CC(C)(C)N1C(=O)Cc2c1nc(N)c1c(N)nc(N3CCCCC3CO)c(C#N)c21 (centres undefined)	/	68.3*	/	23.6	51.3	4.2
COc1ccc(CC(=O)Nc2cccc3c2CCCC3)cc1	4.1	23.4	-1.2	2.8	/	-3.3
CCOC(=O)c1csc(NC(=O)c2cccs2)n1	0.8	27.9	37.2*	16.4	95.2*	52.6*
CCC(=O)Nc1ccc2c(c1)OC[C@@H](C)N(C(C)=O)C[C@@H](C)[C@@H](OC)CN(C)C2=O	/	/	/	/	/	3.3
CCn1cnc2sc(C(=O)Nc3ccc4c(c3)OCO4)c(C)c2c1=O	5.3	67.0*	21.0	33.3	79.8	30.6
Cc1cccc(-c2nc3ccccc3c(=O)n2N)c1	-0.1	-5.6	-0.4	-0.2	-1.7	-0.9
C[C@H](CO)N1C[C@H](C)[C@H](CN(C)Cc2ccccc2)Oc2cc(C#C[C@@H](C)O)ccc2S1(=O)=O	/	/	/	/	/	-2.4
COc1ccc2oc3ccc(OC)cc3c(=O)c2c1	2.1	32.4	/	18.1	/	98.4*
O=C(Nc1cccs1)Nc1ccccc1Cl	1.6	44.2	/	40.6	13.7	44.1*
O=C(Nc1nnc(SCc2ccccc2F)s1)C1=COCCO1	4.2	24.0	1.7	17.6	44.1	20.6
CCc1ccc(NC(=O)CSc2nc3n[nH]c(C)c3c(=N)n2-c2cccc(OC)c2)cc1	-2.0	68.6*	-5.2	40.0	-18.2	9.3
C[C@@H]1CN([C@@H](C)CO)C(=O)c2cc(NC(=O)Cc3ccccc3)ccc2O[C@H]1CN(C)C(=O)Nc1cccc2ccccc12	/	/	/	/	/	-0.8
C[C@H]1CN([C@@H](C)CO)C(=O)c2cccc(NS(C)(=O)=O)c2O[C@H]1CN(C)C(=O)NC1CCCCC1	/	/	/	/	/	0.5
Cc1noc(C)c1S(=O)(=O)Nc1ccc2c(c1)C(=O)N([C@H](C)CO)C[C@H](C)[C@H](CN(C)C(=O)CCCN(C)C)OCCCC[C@H](C)O2	/	/	/	/	/	-1.2
CO[C@@H]1CN(C)C(=O)c2ccc(NC(=O)C3CC3)cc2OC[C@H](C)N(C(=O)NC(C)C)C[C@@H]1C	/	/	/	/	/	-3.7
CCOc1nc(NCc2ccco2)nc(Nc2ccccc2F)n1	7.2	12.2	/	17.1	75.5	67.5*
Clc1ccc(Cn2c(/C=C/c3ccco3)nc3ccccc32)cc1	0.1	37.9	34.0*	4.4	45.0	/
NC(=O)c1cc2ccc(O)cc2oc1=NCc1ccccc1	1.1	1.8	-4.0	5.1	18.3	44.6*
CCCNC(=O)[C@H]1[C@H](CO)[C@H]2Cn3c(ccc(C4=CCCC4)c3=O)[C@@H]1N2S(C)(=O)=O	/	/	/	/	/	-4.5
Cc1ccc(C)c(N2CCN(CCN3CCCCC3)CC2)c1	-2.8	-63.3	-0.9	-56.9*	7.0	-6.3
CCCOc1ccc(-c2cn3ccccc3n2)cc1[N+](=O)[O-]	5.9	29.5	/	25.7	?	/
O=C(Nc1ccc(F)cc1)N[C@H]1CC[C@@H](CCn2cc(-c3ccccc3F)nn2)O[C@H]1CO	/	/	/	/	/	-3.3
CCOC(=O)C1CCCN(C(=O)c2sc3nc(C)nc(N(CC)CC)c3c2C)C1 (centres undefined)	1.4	56.9*	/	26.0	6.0	0.4
O=C(CSc1cccc[n+]1[O-])c1cc(Cl)ccc1Cl	7.0	169.8*	-4.7	122.1	4.5	/
COc1ccc(C(=O)O/N=C(\N)c2ccccc2)cc1OC	6.5	55.9*	56.1*	32.1	49.0	?

Compound activity deposited in PubChem BioAssay by several laboratories.
